# Screening results as filed in PubChem BioAssay.
# The list is not random: actives were taken first. Their share in the collection is about 32%.
# CYP2C9 inhib: inhibitors of human CYP2C9; P11712; CYP2C9 Supersomes, luciferin-H conversion, luminescence; inhibition, % at 5 µM; 96,000 tested, 20% active;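 active = blocking of liver enzyme CYP2C9 beyond about 50% at 5 µM, limit read from the data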
# CYP2C9 act: activators of human CYP2C9 | recombinant CYP2C9, luciferin-H conversion, luminescence; active compounds read high; factor 1 = untreated enzyme, 0 = blocked | 96,000 tested, 1.4% active | activation factor at 5 µM | P11712;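 active = activation factor of 2 or more for CYP2C9 at a 5 µM dose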
# PostGolgi ctrl: yeast control strain growth, post-Golgi counter-screen. efflux-deficient yeast background strain, growth absorbance A615, 16 h. inhibition, % at 10 µM. 98,000 tested, 5% active
# CYP2C19 inhib: blocks human cytochrome P450 2C19 | P33261 | CYP2C19 Supersomes, luciferin-H EGE luminescence, 30 min | inhibition, % at 5 µM | 96,000 tested, 21% active;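 active = CYP2C19 inhibition above a set limit at 5 µM in the primary screen, cut at about 50% in these data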
# Target sequence (P33261 whole entry, looked up): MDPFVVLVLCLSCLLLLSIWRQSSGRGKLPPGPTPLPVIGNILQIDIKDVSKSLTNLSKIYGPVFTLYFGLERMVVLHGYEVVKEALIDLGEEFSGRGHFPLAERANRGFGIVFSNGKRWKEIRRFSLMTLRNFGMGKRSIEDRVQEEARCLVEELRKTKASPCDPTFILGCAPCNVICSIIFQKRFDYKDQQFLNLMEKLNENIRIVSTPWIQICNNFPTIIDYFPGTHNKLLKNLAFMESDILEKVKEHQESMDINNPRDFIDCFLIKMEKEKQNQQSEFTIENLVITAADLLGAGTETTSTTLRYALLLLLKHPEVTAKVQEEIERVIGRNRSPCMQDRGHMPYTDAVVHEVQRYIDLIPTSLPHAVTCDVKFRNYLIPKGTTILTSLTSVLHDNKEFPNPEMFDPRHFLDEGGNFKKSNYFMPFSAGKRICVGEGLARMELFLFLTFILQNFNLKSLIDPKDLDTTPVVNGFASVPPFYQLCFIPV
# CYP2C19 act: cytochrome P450 2C19 (human) activation; 96,000 tested, under 10 active; P33261; recombinant CYP2C19, luciferin-H EGE luminescence; active compounds read high; 0 = fully inhibited enzyme, 1 = untreated enzyme; activation factor at 5 µM;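 active = activation factor of at least 2 at 5 µM in the primary screen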
# PostGolgi yeast: growth inhibition of a yeast mutant, post-Golgi transport screen. post-Golgi transport phenotypic cell assay. inhibition, % at 10 µM. 98,000 tested, 0.9% active. AID 739;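 also: yeast cells grown in 1536-well plates; yeast grown about 18 h at 30C before absorbance read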
# Numbers stand for hits; i = inactive; nt = not tested or not shown. Rule as the data show it, unless noted: active = inhibition above about 30%; inactive = the rest.
SMILES,CYP2C9 inhib,CYP2C9 act,PostGolgi ctrl,CYP2C19 inhib,CYP2C19 act,PostGolgi yeast
Cc1ccc(S(=O)(=O)N2CCOCC2)cc1NC(=O)COC(=O)CCC(=O)c1cccs1,i,i,i,i,i,i
O=c1[nH]c(CSc2nnc(-c3ccncc3)n2Cc2ccco2)nc2ccccc12,56.2,i,i,i,i,i
Cc1noc(C)c1S(=O)(=O)N1CCCC(C(=O)NCc2ccccn2)C1 (centres undefined),i,i,i,i,i,i
O=C1C(Cl)=C(NCC2CCCO2)C(=O)N1C1CCCCC1 (centres undefined),i,i,41.2,i,i,i
COc1ccccc1N(C(=O)c1snc(C(N)=O)c1N)C(C(=O)NCCC(C)C)c1ccco1 (centres undefined),i,i,i,i,i,i
CC(C)(C)NC(=O)c1sccc1C(=O)O,nt,nt,i,nt,nt,i
CC(C)n1nc(C(=O)Nc2nnc(SCc3c(Cl)cccc3Cl)s2)c2ccccc2c1=O,86.4,i,i,66.4,i,i
Cc1cccc(N2CCN(c3nc4ccccc4n4cnnc34)CC2)c1C,i,i,37,i,i,i
C=CCn1c(SCCOc2ccc(OC)cc2)nnc1C(CO)NC(=O)c1ccc(OC)cc1 (centres undefined),88.3,i,i,i,i,i
C=CCn1c(CNC(=O)c2ccco2)nnc1SCC(=O)Nc1cccc(Br)c1,i,i,i,i,i,i
Cn1c(=O)c2c(SCC(=O)Nc3ccc4c(c3)OCCO4)nc(CC(C)(C)C)nc2n(C)c1=O,74.1,i,i,59.4,i,i
c1coc(CNc2nc(N3CCCCC3)nc3ccccc23)c1,i,i,i,i,i,40
COc1ccc(C2OC(=O)c3ccccc3S2)cc1 (centres undefined),i,i,i,i,i,i
CCOc1ccc(OCC)c(NC(=O)C2CCN(c3ncccn3)CC2)c1,51.8,i,i,i,i,i
CCOC(=O)c1cccc(NC(=O)CSc2nnc(COc3ccc(Cl)cc3)o2)c1,i,i,i,i,i,i
c1ccc(-c2noc(-c3ccncc3)n2)nc1,i,i,i,67.6,i,i
CC(C)(C)C(=O)NC(=S)Nc1cc(C(F)(F)F)ccc1N1CCOCC1,94,i,i,96,i,i
Cc1nc(NC(=O)c2ccccc2)sc1-c1csc(NCc2ccccc2)n1,66,i,i,51,i,67
CCCC1=C(C(=O)OCC)C(c2ccncc2)n2ncnc2N1 (centres undefined),97.2,i,i,78.4,i,i
COc1ccc(-c2cc(C(F)(F)F)nc(SCC(=O)N3CC(C)OC(C)C3)n2)cc1OC (centres undefined),nt,nt,i,nt,nt,i
CCn1c(C(=O)NCc2ccccn2)cc2sccc21,i,i,i,66,i,i
Cc1nnc(-c2cccc(Br)c2)c2cn(-c3ccccc3Cl)nc12,66,i,i,60,i,102
OC1CCCN(Cc2ccccc2)C1 (centres undefined),i,i,i,i,i,i
CCOC(=O)Cc1cc(=O)n2[nH]c(C)c(-c3ccc(Cl)cc3)c2n1,50,i,i,i,i,i
C=CCN(CC=C)Cc1ccc(C(=O)OC)o1,i,i,i,i,i,i
SMILES,CYP2C9 inhib,CYP2C9 act,PostGolgi ctrl,CYP2C19 inhib,CYP2C19 act,PostGolgi yeast
COc1ccc(C)cc1NC(=O)COC(=O)c1c(C)noc1C,i,i,i,i,i,i
Cc1cc(OCCn2cc(/C(N)=N/O)c3ccccc32)ccc1Cl,i,i,i,i,i,i
CCN1/C(=C/c2ccc3ccccc3[n+]2CC)C=Cc2ccccc21,i,i,65.7,i,i,i
O=C(Nc1ccc(N2CCN(C(=O)c3ccco3)CC2)c(Cl)c1)c1cc2ccccc2o1,92,i,i,71,i,i
CCOc1ccc(N2C(=O)c3cccnc3C2Nc2ccc(C)cc2)cc1 (centres undefined),i,i,i,i,i,i
CCCCn1c(N2CCC(Cc3ccccc3)CC2)nc2c1c(=O)[nH]c(=O)n2C,i,i,63,66,i,i
Cc1ccc2[nH]c3c(c2c1)CN(C(=O)CN1CCN(Cc2ccc4c(c2)OCO4)CC1)CC3,62,i,i,62,i,i
CC1=C(C(=O)OC(C)C)C(c2ccccn2)n2ncnc2N1 (centres undefined),i,i,33,i,i,i
COc1cccc(Oc2cn[nH]c2-c2ccc(OC)cc2O)c1,100,i,92,99,i,94
CCc1c(C)nc2ncnn2c1N1CCC(C(=O)N2CCN(c3ccccc3)CC2)CC1,i,i,nt,i,i,nt
O=C(NCc1ccco1)c1cccc(N2CCCC2=O)c1,i,i,i,i,i,i
Cc1cccc(-n2ncc3c(NCCCO)ncnc32)c1,64,i,i,i,i,i
CCC(=O)NCCCOc1ccccc1,i,i,i,i,i,i
COc1cc(C(=O)N2CCC(NC(=O)C(Cc3ccccc3)NC(C)=O)CC2)cc(OC)c1OC (centres undefined),i,i,i,i,i,i
Cc1nn(Cc2c(Cl)cccc2Cl)c(C)c1NC(=O)c1cnn2c(C(F)F)cc(-c3ccccc3)nc12,63,i,i,i,i,i
COC(=O)C1=C(C)C(c2cccs2)NC(=O)N1C (centres undefined),nt,nt,i,nt,nt,i
COc1ccc(F)cc1S(=O)(=O)N1CCCN(S(=O)(=O)c2cc(F)ccc2OC)CC1,i,i,i,99,i,i
O=S(=O)(c1ccc(Cl)cc1)N1CCn2c1nc1ccccc12,i,i,i,i,i,i
Cc1ccc(CO/N=C\Cc2snc(Sc3ncc(C(F)(F)F)cc3Cl)c2C#N)cc1,i,i,i,51.7,i,i
CCOC1(OCC)N=C(N)C2(C#N)C(c3cccc(C)c3)C12C#N (centres undefined),i,i,i,i,i,i
Cc1[nH]nc2c1C(c1ccc3c(c1)OCO3)C(C#N)=C(N)O2 (centres undefined),56.9,i,i,59.8,i,i
Cc1nc2c(nnn2Cc2ccccc2)c(=O)n1-c1ccccc1,i,i,i,i,i,i
CCCCN(CC)S(=O)(=O)c1ccc(C(=O)Nc2nnc(CSC)o2)cc1,82,i,i,i,i,i
COc1ccc(CNC(=O)CSc2nnc(Cn3nnc4ccccc43)n2C)cc1,i,i,i,i,i,i
Clc1ccc(-c2nnc(CSc3nnc(-c4cccs4)o3)o2)cc1,i,i,i,i,i,i
Brc1cccc(-c2nnco2)c1,i,i,i,i,i,i
CCOC(=O)CSCc1c(C#N)c2ccccc2n1C,i,i,i,100,i,i
COC(=O)CSc1nc2ccc(C)cc2[nH]1,i,i,i,i,i,i
COc1ccc(CN2CCN(C(=O)c3ccco3)CC2)cc1OCc1ccccc1,i,i,i,i,i,i
COc1ccc(CCNC(=O)c2c(-c3ccccc3)noc2C)cc1OC,86,i,i,90,i,i
